Several values for one entry are separate records, joined by “and”; a condition that tells them apart may be missing. Equal entries are not always repeated. This is part of a sample that, as a whole, favours compounds with a hit. Of some 83,000 tested, about 20% had one in any assay.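 Assay: single dose, 48 h. Readout: percent growth (0 = no net growth; negative = cell death). Active: <10.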 Unmarked numbers belong to inactive results. Activity calls are given as the source filed them.
Each compound was assayed on MDA-MB-468 breast (assay: NCI-60 one-dose screen, 48 h (100 = growth as untreated, 0 = no growth, -100 = all killed)). Conditions: 10 µM unless noted.
In the case of CN(Cc1ccc(C(F)(F)F)cc1)CC(O)C(=O)Nc1ccc(Cl)cc1 (stereo not given), the growth is reported as -30.5% (active).
Compound C=C(C)[C@@H]1CC[C@]2(C(=O)O)CC[C@]3(C)[C@H](CC[C@@H]4[C@@]5(C)C[C@@H](Cc6cn(CCO[C@@H]7O[C@H](COC(C)=O)[C@H](OC(C)=O)[C@H](OC(C)=O)[C@H]7OC(C)=O)nn6)[C@H](O)C(C)(C)[C@@H]5CC[C@]43C)[C@@H]12 has a growth of 64.4%.
Work on Cc1cc(Cl)nc(Nc2ccccc2)n1 yielded a growth of 105%.
In the case of CCN(CC)CCOc1ccc(/C(=C(\C)c2ccc(Cl)cc2)c2ccc(Cl)cc2)cc1, the growth is reported as 70.6%.
Cc1ccc(OCCn2c(C)nn(-c3ccc(Cl)cc3)c2=O)cc1 gave a growth of 124%.
N#C/C(=C\c1ccc(-c2cccc(Cl)c2)o1)C(=O)Nc1ncc(Cc2ccc(Cl)cc2)s1 was tested, and the growth was 47%.
CCOc1ccc(-n2nc(C(=O)Nc3ccccc3)nc2-c2cc(OC)c(OC)c(OC)c2)cc1 gave a growth of 42.5%.
Cc1c(NCC(=O)Nc2nc3ccccc3[nH]2)c(=O)n(-c2ccccc2)n1C was tested, and the growth was 106%.
With O=C(/C=C/c1ccccc1)CC(c1ccccc1)N1CCOCC1 (stereo not given) the growth was 92.4%.
For COc1ccc(CCN2C(=O)/C(=C/c3ccc(C4Oc5ccccc5C5CC(c6ccccc6)=NN54)cc3)SC2=S)cc1 (stereo not given), the growth was 118%.
C=CCn1c(C)nc2ccc(Nc3nc(Nc4ccc(F)cc4)nc4ccccc34)cc21 showed a growth of 49.3%.
C=C1C(=O)O[C@H]2[C@H]1CC/C(C=Nc1c(N)cc(F)cc1Br)=C\CC[C@@]1(C)O[C@@H]21 was tested, and the growth was 44%.
Cn1c(NCCc2ccc(O)c(O)c2)nc2c1c(=O)n(Cc1ccc(Cl)c(Cl)c1)c(=O)n2C was tested, and the growth was 49.4%.
For N#Cc1c(-c2ccccc2)nc2c(c(-c3ccccc3)nn2-c2ccccc2)c1-c1ccc(N2CCCCC2)cc1, the growth was 93.7%.
With COc1ccc(-c2nc3sc(-c4ccccc4)cn3n2)cc1 the growth was 18.7%.
Compound COc1cc(-c2cc(-c3nc4cc(Cl)c(Cl)cc4[nH]3)[nH]n2)cc(OC)c1OC has a growth of 51.7%.
Cc1nc(-c2cc3ccccc3oc2=O)ccc1C(=O)/C=C/c1ccccn1 was tested, and the growth was 60.5%.
For C=C(C)Cn1c(SCC(=O)c2cccs2)nc2sc3c(c2c1=O)CCCC3, the growth was 68.6%.
In the case of CSc1nc(-c2cccc(NC(=O)CCl)c2)c(C#N)c(=O)n1C, the growth is reported as -4.77% (active).
Cc1cccnc1NC(=S)Nc1ncccc1C showed a growth of 71.9%.
Work on O=C1Nc2ccccc2/C1=C/C(=O)c1ccc(N2CCCCC2)cc1 yielded a growth of 80%.
Work on O=C1Nc2ccccc2/C1=C/c1c[nH]c2ccccc12 yielded a growth of 44.4%.
O=c1ccc2ccc(OCCN3CCCCC3)cc2o1 showed a growth of 105%.
For CCCCCc1cc[n+](CC(=O)c2ccccc2)cc1, the growth was 86.9% and 76%.
With Cc1ccc(S(=O)(=O)Nc2nc3ccccc3nc2Nc2ccc3nsnc3c2)cc1 the growth was 27.4% and 35.8%.
Cc1[nH]n(C(N)=S)c(=O)c1N=Nc1ccc(F)c(Cl)c1 gave a growth of 154%.
COc1ccc(Cc2nnc(Nc3nc4ccccc4s3)s2)cc1 was tested, and the growth was 92.6%.
Work on CN(C)CCCn1c(=O)c2ccccc2c2ccccc21 yielded a growth of 66%.
CN(C)c1ccc(/C=N/Nc2nnc3n2N=C(c2ccc(Cl)cc2)CS3)cc1 was tested, and the growth was 104%.
Compound CCCCn1c(=O)c(-c2cc(-c3ccc(Cl)cc3)nc(-c3ccc(Cl)cc3)c2)cc2cc(C)ccc21 has a growth of 102%.
For O=C(CN1CCCCCC1)Nc1nc2ccc(NCc3ccc(Cl)cc3)cc2s1, the growth was 85.2%.
For CCCC(=O)Oc1ccc(/C(=C(/CC)Cc2ccccc2)c2ccc(OCCN3CCCC3)cc2)cc1, the growth was 42.8%.
N#Cc1nc(-c2ccccc2)oc1S(=O)(=O)NCC(c1ccc(Cl)cc1)N1CCCCC1 (stereo not given) was tested, and the growth was 41.4%.
CC(=O)CC(=O)OC/C=C(/C)CCC=C(C)C was tested, and the growth was 97.6%.
CN(C)c1ncnc2c1ncn2C1CCCCO1 (stereo not given) showed a growth of 111%.
For Cc1ccc2nc(C[n+]3ccc4ccccc4c3)ccc2c1, the growth was -3.95% (active).
Cc1cccc(/C=C/c2nn3c(-c4ccco4)nnc3s2)c1 was tested, and the growth was 93.9%.
CCN1CCC(CCOC)(CN2c3ccccc3Sc3ccc(Cl)cc32)C1 (stereo not given) gave a growth of 16.9%.
CSC1=Nc2c(c(C)c(-c3ccccc3)n2CCCC(=O)O)C2=NC(=O)C[C@H](C)N12 was tested, and the growth was 83.7%.
For CN(C)CCCn1c(=O)c2ccccc2c2cnc3[nH]ccc3c21, the growth was -9.4% (active).

Reference: PubChem BioAssay (NCI)
